Test results from PubChem BioAssay.
For some of these results: Results with a measured potency or affinity are listed apart. Active and inactive are the calls of the source. Unless noted, how the calls were made is not given here.

How the values were obtained:
[1] = antimalarial activity against Dd2 strain (AID 2302;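 active means growth inhibition above 50% at the single 2 µM test dose, taken to imply half-maximal potency below 2 µM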;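 further: 0% = DMSO untreated growth and 100% = chloroquine plus artemisinin killed control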); details: P. falciparum Dd2 in RBCs, LDH growth readout, 72 h; at 2 µM; active compounds read high
[2] = HepG2 cytotoxicity, primary screen, cytotoxicity control for P. falciparum antimalarial project, cell-based, ATP luminescence (AID 2303;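 active means inhibition above 50%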;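 further: 0% = DMSO wells and 100% = digitonin-killed cells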); details: HepG2 viability, 24-48 h, at 10 µM, active compounds read high
[3] = target: L-lactate dehydrogenase (Plasmodium falciparum (isolate CDC / Honduras)) (UniProt Q27743); assay: PfLDH activity inhibition – cell lysate, 3D7 strain, counter-screen for P. falciparum growth inhibition project (AID 2304);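 further: 0% = vehicle and 100% = reference inhibitor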; details: P. falciparum 3D7 crude extract, LDH APAD/NBT absorbance; at 2 µM; active compounds read high
L-lactate dehydrogenase (Plasmodium falciparum (isolate CDC / Honduras)), sequence (Q27743 whole entry, looked up): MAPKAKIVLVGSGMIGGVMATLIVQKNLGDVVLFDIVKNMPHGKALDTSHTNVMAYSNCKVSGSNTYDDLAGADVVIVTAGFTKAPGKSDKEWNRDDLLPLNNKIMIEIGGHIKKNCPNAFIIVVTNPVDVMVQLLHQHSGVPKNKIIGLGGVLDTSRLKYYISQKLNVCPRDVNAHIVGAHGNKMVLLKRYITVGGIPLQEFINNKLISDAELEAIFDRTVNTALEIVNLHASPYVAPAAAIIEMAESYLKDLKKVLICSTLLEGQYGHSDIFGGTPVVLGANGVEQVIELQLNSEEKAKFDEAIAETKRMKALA

[4] = inhibition of 3D7 malaria parasite growth – strain 3D7 (AID 2306);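 further: 0% = DMSO wells and 100% = chloroquine plus artemisinin control wells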; details: P. falciparum 3D7 erythrocytic growth, LDH absorbance, 72 h; at 2 µM; active compounds read high
[5] = target: Calcium-dependent protein kinase 1 (Plasmodium falciparum (isolate 3D7)) (UniProt P62344); assay: PfCDPK1 kinase inhibitors, biochemical, TCAMS library (AID 1159585; cut-off not given, nearly all actives have IC50 up to about 0.98 µM;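 further: inhibitors leave more ATP so luminescence rises with inhibition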); details: recombinant PfCDPK1, Kinase-Glo ATP depletion luminescence
Calcium-dependent protein kinase 1 (Plasmodium falciparum (isolate 3D7)), sequence (P62344 whole entry, looked up): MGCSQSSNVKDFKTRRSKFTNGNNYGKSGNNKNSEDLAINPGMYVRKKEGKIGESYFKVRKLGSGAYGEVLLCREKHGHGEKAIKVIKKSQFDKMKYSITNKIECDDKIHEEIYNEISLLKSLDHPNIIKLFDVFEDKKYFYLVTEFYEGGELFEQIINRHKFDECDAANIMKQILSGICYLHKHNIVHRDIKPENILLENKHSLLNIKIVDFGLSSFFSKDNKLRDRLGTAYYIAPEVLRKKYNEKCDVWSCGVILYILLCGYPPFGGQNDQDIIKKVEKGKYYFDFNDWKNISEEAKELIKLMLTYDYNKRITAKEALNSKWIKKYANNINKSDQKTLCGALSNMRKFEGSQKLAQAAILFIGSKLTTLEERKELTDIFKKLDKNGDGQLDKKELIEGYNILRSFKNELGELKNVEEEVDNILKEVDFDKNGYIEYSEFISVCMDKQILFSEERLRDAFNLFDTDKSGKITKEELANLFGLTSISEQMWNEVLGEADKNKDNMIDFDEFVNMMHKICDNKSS

[6] = target: Plasmodium falciparum protein kinase 6 (PK6, PF3D7_1337100) (UniProt Q8IDW1); assay: PfPK6 kinase inhibitors, biochemical, TCAMS library (AID 1159586); details: recombinant PfPK6, Kinase-Glo ATP depletion luminescence
Plasmodium falciparum protein kinase 6 (PK6, PF3D7_1337100), sequence (Q8IDW1 1-305): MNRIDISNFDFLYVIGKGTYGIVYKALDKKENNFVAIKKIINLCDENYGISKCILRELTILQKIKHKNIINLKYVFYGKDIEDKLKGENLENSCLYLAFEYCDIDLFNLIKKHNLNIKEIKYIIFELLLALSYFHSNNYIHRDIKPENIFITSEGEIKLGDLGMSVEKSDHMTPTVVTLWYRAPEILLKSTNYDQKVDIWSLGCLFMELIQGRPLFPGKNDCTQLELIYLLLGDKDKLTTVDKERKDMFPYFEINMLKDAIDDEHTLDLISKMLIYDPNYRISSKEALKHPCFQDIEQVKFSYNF

[7] = target: Protein kinase 7 (PK7), Plasmodium falciparum 3D7 (PF3D7_0213400) (UniProt Q7YTF7); assay: inhibition of Plasmodium PK7 catalytic activity – biochemical, TCAMS antimalarial set, Kinase-Glo luminescence (AID 1159587); details: recombinant PfPK7, Kinase-Glo ATP depletion luminescence
Protein kinase 7 (PK7), Plasmodium falciparum 3D7 (PF3D7_0213400), sequence (Q7YTF7 1-343): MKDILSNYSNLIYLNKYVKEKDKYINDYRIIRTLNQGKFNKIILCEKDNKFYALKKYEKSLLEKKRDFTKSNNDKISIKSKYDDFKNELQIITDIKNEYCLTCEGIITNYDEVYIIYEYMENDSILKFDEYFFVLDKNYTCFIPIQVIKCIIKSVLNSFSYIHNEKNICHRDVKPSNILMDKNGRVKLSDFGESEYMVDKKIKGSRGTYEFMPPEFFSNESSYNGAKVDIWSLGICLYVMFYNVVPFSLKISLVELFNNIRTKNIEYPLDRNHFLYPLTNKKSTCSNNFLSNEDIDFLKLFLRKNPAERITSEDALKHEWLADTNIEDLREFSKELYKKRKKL

[8] = target: Calcium-dependent protein kinase 4 (Plasmodium falciparum (isolate 3D7)) (UniProt Q8IBS5); assay: PfCDPK4 kinase inhibitors, biochemical, TCAMS library (AID 1159588; cut-off not given, nearly all actives have IC50 up to about 0.91 µM); details: recombinant PfCDPK4, Kinase-Glo ATP depletion luminescence
Calcium-dependent protein kinase 4 (Plasmodium falciparum (isolate 3D7)), sequence (Q8IBS5 whole entry, looked up): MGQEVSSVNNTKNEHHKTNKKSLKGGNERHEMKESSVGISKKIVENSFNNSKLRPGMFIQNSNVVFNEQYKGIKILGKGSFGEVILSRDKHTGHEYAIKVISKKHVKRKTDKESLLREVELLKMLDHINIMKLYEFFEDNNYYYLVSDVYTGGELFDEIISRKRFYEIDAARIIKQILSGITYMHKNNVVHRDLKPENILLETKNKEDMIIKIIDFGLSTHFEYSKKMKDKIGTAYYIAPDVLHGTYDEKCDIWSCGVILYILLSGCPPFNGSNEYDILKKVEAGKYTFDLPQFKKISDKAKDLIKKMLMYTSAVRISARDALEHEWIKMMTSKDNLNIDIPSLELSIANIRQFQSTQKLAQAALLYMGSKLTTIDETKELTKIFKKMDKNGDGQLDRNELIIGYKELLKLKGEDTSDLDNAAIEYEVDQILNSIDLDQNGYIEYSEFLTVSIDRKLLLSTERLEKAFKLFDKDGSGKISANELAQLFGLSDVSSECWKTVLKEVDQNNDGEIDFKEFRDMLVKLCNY

CC(C)Cn1cc(C2CCN(CCN3CCC(CNC(=O)c4ccc(NC(=O)c5ccc(Cl)cc5)cc4)CC3)CC2)c2ccccc21
inactive: inhibition [2] 28% | inhibition [3] -2% | outcome [5] | outcome [6] | outcome [7] | outcome [8]
active: growth inhibition [1] 99% | growth inhibition [4] 101%

Cc1noc(C)c1-c1cccc(C(=O)NC2CCN(CCNC(=O)C(c3ccccc3)c3ccccc3)CC2)c1
inactive: inhibition [2] 27% | inhibition [3] 5% | outcome [5] | outcome [6] | outcome [7] | outcome [8]
active: growth inhibition [1] 74% | growth inhibition [4] 85%

COc1cccc(C(O)CNc2ccnc(Nc3ccc(Cl)cc3)n2)c1 (stereo not given)
active: growth inhibition [4] 99%
inactive: growth inhibition [1] 46% | inhibition [2] 31% | inhibition [3] -7% | outcome [5] | outcome [6] | outcome [7] | outcome [8]

O=c1cc(NCc2ccccc2NCc2ccc(Cl)c(Cl)c2)[nH]c2ccccc12
active: growth inhibition [1] 98% | growth inhibition [4] 93%
inactive: inhibition [2] 10% | inhibition [3] 3% | outcome [5] | outcome [6] | outcome [7] | outcome [8]

COc1cc2nc(NC3CCN(Cc4ccccc4)CC3)nc(N)c2cc1OC
inactive: growth inhibition [1] 30% | inhibition [2] 27% | inhibition [3] -2% | outcome [5] | outcome [6] | outcome [7] | outcome [8]
active: growth inhibition [4] 101%

COc1cccc(NC(=O)Nc2ccc(C)c(-c3ccc(C(=O)Nc4ccncc4)cc3)c2)c1
active: growth inhibition [1] 64% | growth inhibition [4] 99%
inactive: inhibition [2] 45% | inhibition [3] 1% | outcome [5] | outcome [6] | outcome [7] | outcome [8]

CCN(CC)CCNc1ccnc2[nH]c3ccc(Cl)cc3c12
active: growth inhibition [1] 92% | growth inhibition [4] 100%
inactive: inhibition [2] 3% | inhibition [3] 1% | outcome [5] | outcome [6] | outcome [7] | outcome [8]

N#Cc1ccc(N2CCN(Cc3ccc(-c4ccc(-c5nc6ccc(F)cc6[nH]5)s4)cc3)CC2)nc1
inactive: inhibition [2] 12% | inhibition [3] 3% | outcome [5] | outcome [6] | outcome [7] | outcome [8]
active: growth inhibition [1] 78% | growth inhibition [4] 100%

COc1ccc(C(=C(C)CC(C)C(=O)O)c2ccccc2)cc1 (stereo not given)
inactive: growth inhibition [1] -2% | inhibition [2] 6% | inhibition [3] -8% | outcome [5] | outcome [6] | outcome [7] | outcome [8]
active: growth inhibition [4] 95%

CCc1nc(N)nc(N)c1-c1ccc(F)cc1
inactive: growth inhibition [1] -3% | inhibition [3] -2% | outcome [5] | outcome [6] | outcome [7] | outcome [8]
active: inhibition [2] 52% | growth inhibition [4] 96%

CCCCn1c(Sc2ccc(C#N)c([N+](=O)[O-])c2)nnc1-c1ccc(OC)cc1
active: growth inhibition [1] 61% | growth inhibition [4] 93%
inactive: inhibition [2] 12% | inhibition [3] 0% | outcome [5] | outcome [6] | outcome [7] | outcome [8]

Cc1cccc2[nH]c(-c3ccc(-c4ccc(CN5CCCC(N)C5)cc4)s3)nc12 (stereo not given)
inactive: inhibition [2] 29% | inhibition [3] -9% | outcome [5] | outcome [6] | outcome [7] | outcome [8]
active: growth inhibition [1] 100% | growth inhibition [4] 101%

CCc1cc2c3c(N)nc(N)nc3ccc2n1C(CC)CC
inactive: growth inhibition [1] 12% | inhibition [3] 5% | outcome [5] | outcome [6] | outcome [7] | outcome [8]
active: inhibition [2] 71% | growth inhibition [4] 96%

COc1ccc(CNC2CCN(C)CC2)cc1-c1ccc(S(=O)(=O)NCCc2ccccn2)cc1
inactive: growth inhibition [1] 17% | inhibition [2] 13% | inhibition [3] -5% | outcome [5] | outcome [6] | outcome [7] | outcome [8]
active: growth inhibition [4] 93%

COc1cc(C)ccc1N1CCN(CCCCNC(=O)c2ccc(NC(=O)c3ccc(Cl)cc3)cc2)CC1
active: growth inhibition [4] 99%
inactive: growth inhibition [1] 31% | inhibition [2] 30% | inhibition [3] 4% | outcome [5] | outcome [6] | outcome [7] | outcome [8]

Cc1ccc2nc(/N=C(\N)NC(=O)NC3CCCCC3)nc(C)c2c1
active: growth inhibition [1] 94% | growth inhibition [4] 99%
inactive: inhibition [2] 8% | inhibition [3] 0% | outcome [5] | outcome [6] | outcome [7] | outcome [8]

CC(C)C[C@@H](C(=O)N[C@@H](CCCCNC(=O)OCc1ccccc1)C(=O)Nc1nccs1)[C@H](C)N(O)C=O
active: growth inhibition [1] 98% | growth inhibition [4] 99%
inactive: inhibition [2] -2% | inhibition [3] 8% | outcome [5] | outcome [6] | outcome [7] | outcome [8]

CC(C)(C)c1cc(C(=O)N2CCN(c3ncccc3C(F)(F)F)CC2)n(Cc2ccccc2)n1
active: growth inhibition [1] 99% | growth inhibition [4] 100%
inactive: inhibition [2] -8% | inhibition [3] 1% | outcome [5] | outcome [6] | outcome [7] | outcome [8]

COc1ccc2c(NN=Cc3cccc(Cl)c3)ccnc2c1
active: growth inhibition [1] 94% | growth inhibition [4] 101%
inactive: inhibition [2] 32% | inhibition [3] -3% | outcome [5] | outcome [6] | outcome [7] | outcome [8]

COC(=O)C(C)NCC(=O)c1ccccc1 (stereo not given)
active: growth inhibition [4] 97%
inactive: growth inhibition [1] 23% | inhibition [2] 5% | inhibition [3] 4% | outcome [5] | outcome [6] | outcome [7] | outcome [8]
